# Most compounds without a hit are left out; they make up all but 4.1% or so of the library.
# MEKK2mut PB1 HTS = signal of MEK5 binding to mutant human MEKK2 PB1 domain. AID 1530. bead flow cytometry, Alexa488-MEK5 binding to MEKK2 mutant. 0.35% of 290,000 active. percent response, % at 10 µM; in the data active means percent response above about 24%, passing the limit was not always enough
# MEKK2wt PB1 HTS = raises or lowers MEK5 binding to wildtype human MEKK2 PB1 domain | bead flow cytometry, Alexa488-MEK5 binding to MEKK2 WT; actives lie on both sides | 1.1% of 290,000 active | binding response (% of control), % at 10 µM; in the data active means binding response below about 67% or above about 130%
# MEKK3 PB1 HTS = modulators (inhibitors or enhancers) of MEK5 binding to human MEKK3 PB1 domain; binding response (% of control), % at 10 µM; bead-based flow cytometry, Alexa488-MEK5 binding to MEKK3; actives lie on both sides; 0 = blocked by unlabeled MEK5, 100 = vehicle; 1.4% of 290,000 active;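 active means binding response more than 3 SD above or below the average of its plate-row segment, actives on both sides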;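 further: Alexa488 bead fluorescence after subtracting the streptavidin-only scavenger bead signal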
# Mot1-301 SUMO = SUMOylation pathway inhibition by Mot1-301 growth rescue | S. cerevisiae Mot1-301 growth rescue, ATP luminescence, 38.5C; percent above DMSO median, 100 means doubled | growth rescue, % at 18.8 µM | 1% of 320,000 active | AID 2716;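 active means every valid replicate shows activation above 250% relative to neutral control wells; inactive means the rest, any valid replicate at or below 250%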;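 further: OY570 slx delta 5 strain wells were the positive control but not used for scaling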
# CHT PAM = human CHT allosteric activation | CHT-expressing cells, membrane potential dye, choline EC20; hits give high values; LV-AA mutant CHT in HEK293 cells | Q9GZV3 | 0.49% of 310,000 active | B-score at 10 µM;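 active means initial fluorescence not abnormally high and integrated response B-score, plate-corrected, over 3 SD above library mean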
# Target sequence (Q9GZV3 whole entry, looked up): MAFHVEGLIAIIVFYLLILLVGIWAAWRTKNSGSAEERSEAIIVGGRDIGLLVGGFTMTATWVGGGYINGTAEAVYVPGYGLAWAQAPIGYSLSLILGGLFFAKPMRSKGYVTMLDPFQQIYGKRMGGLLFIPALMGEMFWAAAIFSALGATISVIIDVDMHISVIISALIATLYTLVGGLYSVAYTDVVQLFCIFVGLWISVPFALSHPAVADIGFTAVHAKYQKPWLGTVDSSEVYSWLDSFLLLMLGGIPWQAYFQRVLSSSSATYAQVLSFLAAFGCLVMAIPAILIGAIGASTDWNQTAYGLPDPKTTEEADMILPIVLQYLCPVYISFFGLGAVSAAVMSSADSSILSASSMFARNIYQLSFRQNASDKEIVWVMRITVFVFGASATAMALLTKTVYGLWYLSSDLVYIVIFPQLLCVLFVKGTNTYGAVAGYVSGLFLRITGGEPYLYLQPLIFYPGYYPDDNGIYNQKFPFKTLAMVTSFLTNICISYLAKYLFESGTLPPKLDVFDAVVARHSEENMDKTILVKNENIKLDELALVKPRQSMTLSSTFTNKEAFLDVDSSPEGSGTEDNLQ
# CHT inh = inhibits the human high affinity choline transporter | Q9GZV3 | CHT-expressing cells, membrane potential dye, choline response; hits give low values | B-score at 10 µM | 0.86% of 310,000 active | AID 488975;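 active means B-score over 3 SD under the library average, and starting fluorescence ratio not unusually high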;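 further: choline stimulus applied at its EC90 after an EC20 pre-addition; B-score computed on integrated fluorescence ratio after choline addition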
# MEKK2wt confirm = raises or lowers MEK5 binding to wildtype human MEKK2, retest; shares compounds with MEKK3 PB1 HTS; bead flow cytometry, Alexa488-MEK5 binding to MEKK2 WT; actives lie on both sides; binding response (% of control), % at 10 µM; 2.4% of 5,900 active; in the data active means binding response below about 16% or above about 210%; inactive means in between
# MEKK2mut-MEK5 = signal of MEK5 binding to mutant human MEKK2, retest. bead flow cytometry, Alexa488-MEK5 binding to MEKK2 mutant. percent response, % at 10 µM. AID 1893. shares compounds with MEKK3 PB1 HTS. 2% of 5,900 active; in the data active means percent response mostly above about 71%, no sharp cut-off; inactive means mostly below about 38%;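 further: higher means compound restores mutant binding toward wildtype level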
# MEKK3 confirm = confirmation of inhibitors of MEK5 binding to human MEKK3. AID 1894. binding response (% of control), % at 10 µM. 1.8% of 5,900 active. shares compounds with MEKK3 PB1 HTS. bead flow cytometry, Alexa488-MEK5 binding to MEKK3; hits give low values;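 active means binding response below 72% of control, or above a set upper limit, though filed actives all read lower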;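 further: 100% = DMSO only wells and 0% = binding blocked by excess unlabeled MEK5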
# Numbers without * were called inactive; i = inactive; x = no result shown; [ ] = remark or other dose.
SMILES,MEKK2mut PB1 HTS,MEKK2wt PB1 HTS,MEKK3 PB1 HTS,Mot1-301 SUMO,CHT PAM,CHT inh,MEKK2wt confirm,MEKK2mut-MEK5,MEKK3 confirm
Cc1ccc(/C=N/N2CCN(c3ccccn3)CC2)o1,-2,96,99,-1,i,i,x,x,x
Cc1cc(-c2cc(N)n(-c3ccccc3)n2)c(C)n1C1CCCC1,-34,-5.0*[inhibitor],89,-13,i,i,99,4,102
COc1ccc(CNC(=O)CCNS(=O)(=O)c2cc(Br)cnc2N)cc1,-1,96,95,18,i,i,x,x,x
COc1cccc(-c2nc(CS(=O)(=O)CC(=O)NCCN3CCOCC3)c(C)o2)c1,2,102,102,9,i,i,x,x,x
CC(=O)c1ccc(NS(=O)(=O)c2ccc3ccccc3c2)cc1,-1,95,73*[inhibitor],96,i,i,106,2,99
Cc1ccc(-c2csc(N(CCCN(C)C)C(=O)c3ccco3)n2)cc1,30,202*,114,-4,i,i,183,49,107
Cc1ccc(NC(=O)NCc2ccccn2)c(C)c1,1,103,101,4,i,i,x,x,x
CCOC(=O)C1(Cc2ccc(OC)cc2)CCN(C(=O)c2cc(C)nn2C)CC1,-2,103,100,144,i,i,x,x,x
Cc1ccc(/C=C2\CCC3=C2OC(N)=C(C#N)C3c2ccc(C)cc2)cc1 (stereo not drawn),108*,101,118,16,i,i,92,-17,95
O=C(CN(c1cccc([N+](=O)[O-])c1)S(=O)(=O)c1ccccc1)N(Cc1ccccc1)Cc1ccccc1,1,111,137*,506,i,i,99,-10,99
COC(=O)c1c(NC(=O)C(C)(C)C)sc2c1CCN(Cc1ccccc1)C2,3,106,104,4,i,i,x,x,x
COc1cc2c3nnc(-c4ccc(F)cc4)c-3cn(Cc3cccc(F)c3)c2cc1OC,-3,53,39*[inhibitor],-16,i,i,88,-8,73
COC(=O)CCC(=O)OC1(C)C(=O)C2=CN(CC(C)C)C(c3ccc(OC)cc3)=CC2=C(Br)C1=O (stereo not drawn),1,-7.0*[inhibitor],88,-8,i,i,83,-12,71*
Clc1cccc(CNCCCSc2ncccn2)c1,27*,139*,114,17,i,i,126,19,111
O=C(/C=C/c1cc[n+](CC(=O)c2ccc3cccc4c3c2CC4)cc1)c1ccc2cccc3c2c1CC3,13,102,70*[inhibitor],31,i,i,152,32,93
O=C(NCc1ccccc1)[C@@H]1C[C@H]1[C@@H](NP(=O)(c1ccccc1)c1ccccc1)c1ccccc1,7,97,112,-4,i,i,x,x,x
O=C(CCCc1nc(-c2ccccc2Cl)no1)NCc1cccnc1,9,117,123*,24,i,i,100,0,100
COc1ccc(-c2noc(CN3CCOCC3)n2)cc1OC,-65,0.0*[inhibitor],1.0*[inhibitor],3,i,i,97,-6,98
Cc1nnc(NC(=O)C2CC(=O)N(c3ccccc3)C2)s1 (stereo not drawn),-3,100,98,1,i,i,x,x,x
COc1cc(CCC(O)CC(=O)CCc2ccccc2)ccc1O (stereo not drawn),4,100,106,3,i,i,x,x,x
COCCNc1nnc(SCC(=O)Nc2sc3c(c2C(=O)c2ccccc2)CCCC3)s1,0,106,131*,x,i,i,99,-4,102
CC(C)[C@H](Nc1ccc(C(F)(F)F)cc1[N+](=O)[O-])C(=O)O,-6,91,92,-8,i,i,x,x,x
CCOC(=O)C1CCN(S(=O)(=O)c2ccc(OC)c(Cl)c2Cl)CC1,-5,88,82*[inhibitor],-5,i,i,103,2,102
Cc1cc(C)c2cc(C#N)c(N3CCCN(C(=S)NCCCN(C)C)CC3)nc2c1,32*,120,99,13,i,i,119,3,99
Cn1c(=O)[nH]c(=O)c2[nH]c(N(Cc3ccccc3)Cc3ccccc3)nc21,15,121,122*,-9,i,i,98,0,101
SMILES,MEKK2mut PB1 HTS,MEKK2wt PB1 HTS,MEKK3 PB1 HTS,Mot1-301 SUMO,CHT PAM,CHT inh,MEKK2wt confirm,MEKK2mut-MEK5,MEKK3 confirm
CCc1nnc(NC(=O)c2nc(S(=O)(=O)Cc3ccccc3)ncc2Cl)s1,1,107,103,-6,i,i,x,x,x
COC(=O)N1N=C(c2ccccc2)CC1(O)C(F)(F)F (stereo not drawn),-39,-5.0*[inhibitor],0.0*[inhibitor],-5,i,i,97,-4,102
COc1cccc(CNCCc2c[nH]c3ccccc23)c1OCc1ccccc1,58*,165*,104,6,i,i,148,15,105
N=C1/C(=C/c2cccn2Cc2ccc(Cl)cc2)C(=O)N=C2SC=CN12,-1,107,129*,-18,i,i,112,5,109
COc1ccc2cc3cc(C(=O)NC(C)C)oc3nc2c1,5,117,124*,-28,i,i,101,0,103
O=C(O)Cc1ccc2oc(-c3cccnc3)nc2c1,-3,104,107,-9,i,i,x,x,x
CCOc1ccc(/C=C/C(=O)NCCc2ccc(OC)c(OC)c2)cc1,1,109,147*,5,i,i,102,-3,99
CCOc1ccc2oc(C(=O)N(CC)CC(=O)Nc3c(F)cccc3F)c(C)c2c1,x,x,x,6,i,i,x,x,x
O=C(Nc1ccc(OC(F)F)c(Cl)c1)c1cccc(OC(F)F)c1,27,151*,106,2,i,i,113,6,107
CCCC1CCC(c2nc(-c3cccnc3)no2)CC1 (stereo not drawn),-1,99,99,24,i,i,x,x,x
COc1ccc(N2CCC(CNC(=O)Nc3ccc(Cl)cc3)C2)cc1 (stereo not drawn),7,142,141*,-6,i,i,106,2,100
